Source: PubChem BioAssay
HIF activator = HIF pathway transcriptional activators, primary screen, cell-based, U2OS HRE-luciferase, luminescence. U2OS HRE-luciferase reporter; normalized: DMSO 0%, desferrioxamine 100%. activation, % at 7.5 µM (by protocol). 300,000 tested, 0.32% active;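 active means mean activation of at least 10% of the iron chelator positive control signal, with at least half of replicates also reaching 10%; inconclusive means mean and replicate majority disagree about reaching 10%; inactive means mean and most replicates under 10%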
zVAD death inh = inhibitors of zVAD-triggered necroptosis, primary screen, L929 cells | L929 zVAD necroptosis rescue, ATP luminescence, 24 h; with zVAD 60 µM | viability rescue, % at 10 µM | 220,000 tested, 0.38% active;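 active means activation, scaled between plate controls, above about 75%, limit read from the data; inactive means activation under that limit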;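 further: 0% = zVAD with DMSO and 100% = DMSO alone without zVAD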
TNF necrop inh = inhibitors of TNF-alpha triggered necroptosis, primary screen, cell-based, Jurkat FADD-/-, single concentration; AID 463075, 2010; 220,000 tested, 0.068% active; Jurkat FADD-/- TNF necroptosis rescue, ATP luminescence, 24 h; 0 = TNF only, 100 = no-TNF cells; activation (protection from cell death), % at 10 µM;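 active means activation, meaning protection from cell death, of at least 50% relative to plate controls; inactive means activation below 50%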;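 further: necroptosis triggered by 40 ng/mL TNF-alpha added together with compound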
Calb FLC = C. albicans growth inhibition with fluconazole, primary screen, CaCi-2 strain, Alamar Blue fluorescence; C. albicans CaCi-2 (fluconazole-resistant clinical isolate) + fluconazole, 48 h; 300,000 tested, 0.57% active; growth inhibition, % (no concentration beside the values);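 active means growth inhibition above about 58% in most replicates, limit read from the data, passing the limit was not always enough; inconclusive means exactly half the replicates above a set limit; inactive means most replicates below a set limit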;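 further: all wells also contain fluconazole at 8 µg/ml as a sub-toxic cotreatment; 0% = median of DMSO wells and 100% = median of geldanamycin control wells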
zVAD death conf = inhibitors of zVAD-triggered necroptosis in L929, confirmation, L929 cells, duplicate runs. shares compounds with zVAD death inh. L929 zVAD-induced necroptosis rescue, ATP luminescence, 24 h. activation (protection from necroptosis), % at 10 µM. 760 tested, 16% active. AID 463117, 2010;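 active means mean protection from necroptosis of at least 50% over duplicate tests; inactive means mean protection below 50%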;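 further: 0% = cells with zVAD alone and 100% = vehicle cells without zVAD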
The depositor's hits bear a star; ? = inconclusive; . = not tested or not shown. Hits are enriched below; roughly 1.1% of the tested compounds scored in any of these assays.

SMILES	HIF activator	zVAD death inh	TNF necrop inh	Calb FLC	zVAD death conf
COc1cccc(OCC(O)CNC(C)c2ccccc2)c1 (centres undefined)	1.4	.	.	6.2	.
COc1cc(OC)c(C2=NOC(C(=O)N3CCN(C(=O)c4ccco4)CC3)C2)cc1Cl (centres undefined)	-0.2	82.7*	1.3	-0.6	0.5
CC1CN(S(=O)(=O)c2ccc(F)cc2)C(C)N1C(=O)N1CCOCC1 (centres undefined)	0.6	.	.	7.2	.
O=C(Nc1ccc(S(=O)(=O)Nc2nccs2)cc1)c1ccc(S(=O)(=O)N2CCOCC2)cc1	-0.5	2.8	1.0	-19.5	.
Cc1cc2ncn(/N=C/c3cccnc3)c2cc1C	-1.0	76.3*	-2.0	-9.6	35.8
Cc1ccccc1Oc1cc(-n2ncc(Cl)c(Cl)c2=O)ncn1	.	84.9*	-13.6	.	2.7
CC1=CC(=Nc2c(C)n(C)n(-c3ccccc3)c2=O)C=CC1=O	-1.1	76.7*	-16.0	2.4	50.0*
O=C(Nc1cnccn1)c1cccc(C(F)(F)F)c1	0.3	1.6	0.0	2.6	.
Cc1cc(N)n2ncc(-c3ccc(F)cc3)c2n1	4.0	79.4*	-4.2	-10.7	42.9
CCn1c(CNC(=O)c2ccc(Cl)cc2)nnc1SCC(=O)NC1=NCCS1	-0.3	.	.	4.2	.
O=C(NCC1CCCO1)c1ccccc1 (centres undefined)	0.8	0.2	1.0	9.8	.
c1ccc2c(c1)nc(N1CCOCC1)c1c3ccccc3[nH]c21	4.0	81.9*	1.4	-3.0	3.9
Cc1ccc(NC(=O)COC(=O)c2ccc3c(c2)NC(=O)C2CCCN32)cc1C (centres undefined)	.	89.5*	-3.9	.	61.3*
COc1cccc(CNC(=O)CN2C(=O)CSc3ccc(S(=O)(=O)N4CCOCC4)cc32)c1	0.2	.	.	-6.0	.
CC1CC2(C)Oc3ccccc3C3OCC1(CO)C(C)C32 (centres undefined)	-0.1	0.3	-0.6	-1.3	.
O=C(CSc1nc2ccc(Nc3nc(N4CCOCC4)nc(N4CCOCC4)n3)cc2s1)N1CCOCC1	-0.6	2.9	2.9	8.6	.
COc1ccc(CNC(=O)C2CCCN(S(=O)(=O)c3ccc4c(c3)CCCN4C(C)=O)C2)cc1 (centres undefined)	0.2	.	.	2.5	.
O=C(CSc1nc2ccc(Cl)cc2[nH]1)N1CCN(C(=O)c2ccco2)CC1	-0.2	85.3*	2.4	0.6	48.5
Cc1ccc2nc3ccc(N4CCCCCCC4)nn3c(=O)c2c1	2.6	87.2*	5.2	-5.0	0.1
O=C(CCl)Nc1c[nH]c(=O)[nH]c1=O	.	80.6*	44.5	.	12.3
CCC(SC1=NCCS1)C(=O)Nc1nnc(-c2ccccc2OC)s1 (centres undefined)	-0.1	83.2*	2.8	-1.9	1.3
CCOc1cc(/C=N/Nc2nc3ccccc3[nH]2)cc(Br)c1OCC(=O)N(C)C	1.2	78.5*	42.7	-1.8	57.6*
Cc1ccc(/C(N)=N/OC(=O)Cc2cccs2)cc1	5.4	0.6	1.0	-13.1	.
Cc1cnc(NC(=O)c2ccc(OCC3CCCO3)cc2)s1 (centres undefined)	-4.1	75.2*	38.2	2.2	74.9*
CCOc1ccc(NC(=O)CSC2=NCCN2)cc1	-1.1	5.1	-0.6	1.1	.
SMILES	HIF activator	zVAD death inh	TNF necrop inh	Calb FLC	zVAD death conf
CCc1nccn1CCC(=O)N1CCCC(Nc2ccc(F)cc2)C1 (centres undefined)	-0.1	.	.	-4.9	.
CCOc1ccc(NC(=O)C(=O)NCCN2CCN(C(=O)c3ccc(C)cc3)CC2)cc1	0.5	.	.	0.7	.
CCOCCc1nnc(NC(=O)C2CCN(C(=O)c3ccco3)CC2)s1	-0.1	.	.	1.4	.
CC(C)(C)NC(=O)C(c1ccc(F)cc1)N(CC1CCCO1)C(=O)CCC(=O)Nc1ccccn1 (centres undefined)	0.0	.	.	4.5	.
CC(=O)Nc1cc(-c2ccc(F)cc2)[nH]n1	1.8	76.4*	-0.7	-1.3	30.6
Cc1ccc(NC(=O)CSc2nnnn2-c2ccc3c(c2)OCO3)cc1C	-0.1	79.0*	5.3	-9.4	74.2*
O=C(Nc1ccc2c(c1)ncn2C1CCCCC1)c1ccco1	3.3	82.1*	0.8	14.9	3.2
CC1CCc2nc(NC(=O)C3CC3)sc2C1 (centres undefined)	2.1	78.0*	-0.1	19.1	29.1
Cc1ccc(C(=O)Nc2cccc(C(F)(F)F)c2)cc1Nc1ncnc2nc[nH]c12	0.1	82.3*	-4.0	3.6	71.6*
COC(=O)c1ccc(NC(=O)CSC2=NCCN2)cc1	2.7	91.7*	-7.7	14.3	11.9
O=C(N/N=C/c1ccccc1O)c1ccncc1	5.3	.	.	-19.5	.
C(=N\Nc1nc2ccccc2[nH]1)/c1ccc2c(c1)OCCO2	-5.4	81.7*	3.2	-5.1	7.3
Cc1ccc(NC(=O)c2cc(-c3ccco3)nc3ccccc23)cc1S(=O)(=O)N1CCOCC1	0.3	77.4*	-2.3	-0.5	10.0
COc1ccc(/C(N)=N/OC(=O)c2cccs2)cc1	-0.7	0.9	2.6	2.0	.
Oc1ccc(-c2csc(Nc3ncccn3)n2)c(O)c1	2.3	81.3*	9.4	20.6	48.1
FC(F)(F)c1cnc2c(-c3ccccc3)n[nH]c2c1	0.8	76.5*	3.6	1.6	17.1
CC1(C)CC(=O)C(CC2CCCCC2=O)C(=O)C1 (centres undefined)	-0.2	-1.1	-1.9	1.5	.
CC(=O)n1cc(Nc2ccc([N+](=O)[O-])cc2)c2ccccc21	-0.9	0.0	-1.2	-7.5	.
COC(=O)CNC(=O)C1CCC(CNS(=O)(=O)c2cccc3nsnc23)CC1 (centres undefined)	0.5	.	.	6.8	.
CCOc1cc(/C=C2/SC(=S)NC2=O)ccc1OC(=O)c1ccco1	1.6	78.5*	3.2	62.3	1.7
Cc1[nH]n(-c2ccccc2)c(=O)c1C=NC1CCCCC1	0.5	75.1*	2.6	-13.5	1.1
COc1ccc(NC(=O)c2cc(-c3ccco3)nc3ccccc23)cc1S(=O)(=O)N1CCOCC1	-0.9	0.9	-13.3	2.4	.
CC(C)C/C=C1\CCc2c([nH]c3ccccc23)C1=O	1.6	3.9	-0.3	-0.2	.
COc1ccccc1C1=NOC(C(=O)N2CCN(C(=O)c3ccco3)CC2)C1 (centres undefined)	0.5	.	.	-4.2	.
CCOc1cc(/C=C/C(=O)c2ccc(O)cc2)ccc1OCC(=O)N(C)C	-0.1	105.1*	8.1	-10.2	25.2
Cn1nc(N)c2c(-c3ccc(Cl)cc3)c(C#N)c(N)nc21	-0.3	81.3*	1.5	30.2	37.5
Cc1csc(N/N=C\c2cccnc2)n1	0.3	87.5*	9.9	-4.3	7.7
CCOC(=O)c1c(C)[nH]c(O)c1C=Nc1ccccc1	-0.1	86.9*	-11.9	?	0.1
